In the library only some 18% were active in any assay of this set; here they are far more common.
TDP1 inh – inhibitors of human tyrosyl-DNA phosphodiesterase TDP1; Q9NUW8; recombinant TDP1, AlphaScreen DNA substrate cleavage; Potency, µM (titrated, usually from 130 µM), without a hit: at the highest dose activity change, negative = inhibition, usual class: inhibitors; 350,000 tested, 0.28% active; AID 485290; further: potency means the concentration at half of the fitted maximal effect; nearly all actives have a fitted effect of over 40% in size
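AlphaScreen read-out: signal falls as enzyme removes the 3' tyrosine-FITC from a 5'-biotinylated DNA oligo (15 nM, 5 min, RT). Enzyme was E. coli-made recombinant Tdp1 at 1 nM, exposed to compound for 15 min beforehand; beads 10 ug/ml, 10 min.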
DT40 TDP1 no CPT – qHTS for Inhibitors of human tyrosyl-DNA phosphodiesterase 1 (TDP1): qHTS in cells in absence of CPT | DT40 Tdp1-/- hTDP1 cells, no CPT, ATP luminescence, 48 h | Potency, µM (top dose mostly 46.2 µM), without a hit: top-dose activity change, negative = growth inhibition, actives largely listed as inhibitors | 420,000 tested, 15% active; further: potency means the concentration at half of the fitted maximal effect; nearly all actives have a fitted effect of over 55% in size
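Readout: luminescence from CellTiter-Glo after 30 min in the dark at RT. Cells: DT40 Tdp1-/- with stable hTDP1, 400/well. Exposure: compounds alone, ≥48 hr, 37 °C.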
IL1B secr inh – inhibitors of inflammasome signaling (IL-1 beta secretion) | activity change, % at 57.5 µM | 360,000 tested, 4.7% active | THP-1 LPS/ATP IL-1B secretion, AlphaLISA, 16 h; stronger effect = lower value; in the data active means activity change below about -50%; inconclusive means mostly about -30% to -49%
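Secreted IL-1B measured by AlphaLISA bead assay after 16 h compound exposure of THP-1 cells; compounds (final up to 57.5 uM) added 1 h before LPS (250 ng/mL) and ATP (1.25 mM) stimulation; lower signal means less secretion.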
Six1-Eya2 blk – blocks human Six1 binding to Eya2. Q15475+O00167. AlphaScreen GST-Six1/His-Eya2 binding, biochemical; stronger effect = lower value. activity change, % (test concentration not listed). 360,000 tested, 0.56% active; in the data active means activity change below about -65%; inconclusive means mostly about -30% to -63%
Target sequence (O00167 whole entry, looked up): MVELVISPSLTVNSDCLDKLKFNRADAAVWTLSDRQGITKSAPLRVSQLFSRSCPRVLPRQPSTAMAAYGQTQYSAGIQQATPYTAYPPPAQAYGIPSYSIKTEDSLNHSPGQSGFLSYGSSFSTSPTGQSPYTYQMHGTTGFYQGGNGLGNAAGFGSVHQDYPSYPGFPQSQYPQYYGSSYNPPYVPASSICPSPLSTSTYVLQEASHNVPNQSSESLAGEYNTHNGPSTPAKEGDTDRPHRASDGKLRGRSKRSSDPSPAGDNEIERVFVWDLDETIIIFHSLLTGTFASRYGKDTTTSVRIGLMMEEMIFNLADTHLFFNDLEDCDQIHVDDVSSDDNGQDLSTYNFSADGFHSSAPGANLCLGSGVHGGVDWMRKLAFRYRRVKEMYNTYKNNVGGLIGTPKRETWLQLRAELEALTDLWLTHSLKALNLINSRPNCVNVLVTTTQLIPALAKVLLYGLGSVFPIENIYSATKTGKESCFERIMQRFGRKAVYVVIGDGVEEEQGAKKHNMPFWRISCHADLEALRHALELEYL
Target sequence (Q15475 whole entry, looked up): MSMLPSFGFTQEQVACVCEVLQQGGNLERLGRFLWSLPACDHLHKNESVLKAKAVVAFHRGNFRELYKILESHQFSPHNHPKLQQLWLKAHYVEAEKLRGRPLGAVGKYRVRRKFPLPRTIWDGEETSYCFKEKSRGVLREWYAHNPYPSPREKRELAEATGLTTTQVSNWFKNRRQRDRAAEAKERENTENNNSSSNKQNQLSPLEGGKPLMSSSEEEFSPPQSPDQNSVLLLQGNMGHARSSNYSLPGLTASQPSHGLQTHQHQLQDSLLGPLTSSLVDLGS
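Compounds are tested against tagged Six1 and Eya2 proteins bridged by glutathione donor and nickel acceptor beads; after a one-hour incubation at 37 °C without light, AlphaScreen emission is recorded.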
CtBP-E1A blk – inhibitors of CtBP/E1A interaction; AlphaScreen GST-E1A/His-CtBP binding, 1536-well; stronger effect = lower value; activity change, % (test concentration not listed); 340,000 tested, 0.49% active; AID 651724; in the data active means activity change below about -65%; inconclusive means mostly about -30% to -63%
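GST-E1A and His-tagged CtBP (125 nM each as 5X stock) were preincubated with pin-transferred compound for 2 h at 37 °C in the dark, then glutathione donor and nickel acceptor beads were added for 1 h before AlphaScreen reading.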
TDP1 cell CPT – growth inhibition of DT40 Tdp1-/-;hTDP1 cells with camptothecin (screen for TDP1 inhibitors) | 420,000 tested, 12% active | chicken DT40 Tdp1-/-;hTDP1 cells + 20 nM CPT, ATP luminescence, 48 h | AID 686979 | Potency, µM (series often up to 46.2 µM), for the others: at the top dose activity change, negative = growth inhibition, actives largely listed as inhibitors; further: potency means the concentration at half of the fitted maximal effect; nearly all actives have a fitted effect of over 55% in size
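Chicken DT40 Tdp1-/- cells complemented with human TDP1, 400 cells/well, exposed to compounds plus 20 nM camptothecin for at least 48 h at 37 C; viability read as ATP content by CellTiter-Glo luminescence.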
Numbers without * were called inactive. Unless noted, the call rests on the fitted dose curve; in most records, active means well fitted curve in the direction sought with a large enough effect; inconclusive means small, poorly fitted or top-dose-only effect, or another doubt; inactive means no such curve, though single readings can be large; an effect the other way counts as inactive or inconclusive. On the % scale 0 is the no-effect control and ±100 the full control effect.

`C/C=C/c1ccc(OCCOCCNCc2ccccc2)c(OC)c1` gave DT40 TDP1 no CPT 18.4µM*, IL1B secr inh inconclusive, Six1-Eya2 blk -12.2 and TDP1 cell CPT inconclusive.
`O=C(C[C@@H]1C/C=C\C[C@H](Cc2ccc(F)cc2)C(=O)OC[C@@H]2CCCN2C1=O)N[C@H](CO)Cc1ccccc1` gave TDP1 inh 2.2%, DT40 TDP1 no CPT 16.4µM*, IL1B secr inh -0.6, Six1-Eya2 blk -2.4, CtBP-E1A blk 0.8 and TDP1 cell CPT 18.4µM*.
For Cc1cc([N+](=O)[O-])ccc1NCc1cccc2ccccc12 the results were DT40 TDP1 no CPT 15.8µM*, IL1B secr inh -65.6*, Six1-Eya2 blk -19.0, CtBP-E1A blk 2.5 and TDP1 cell CPT inconclusive.
O=C(CN1CCN(c2ccc(Cl)cc2)CC1)Nc1ccc(Cl)c(C(F)(F)F)c1 was read as TDP1 inh 3.8%, DT40 TDP1 no CPT 16.4µM* and TDP1 cell CPT inconclusive.
`CCC(=O)N1CCc2cc(S(=O)(=O)CCC(=O)N3CCN(c4cccc(C)c4)C(C)C3)ccc21` (stereo unspecified) gave TDP1 inh 2.3%, DT40 TDP1 no CPT 4.61µM* and TDP1 cell CPT 11.6µM*.
For CCOC(=O)c1ccc(NC(=O)CN2C(=O)NC3(CCCCCC3)C2=O)cc1 the results were TDP1 inh 3.4%, DT40 TDP1 no CPT inconclusive, IL1B secr inh -18.4, Six1-Eya2 blk 1.6, CtBP-E1A blk -3.6 and TDP1 cell CPT inconclusive.
Screening CCCCNC(=O)N1CCC(CCC(=O)N(C)Cc2ccccc2)CC1 returned DT40 TDP1 no CPT inconclusive, IL1B secr inh 27.4, Six1-Eya2 blk 0.5, CtBP-E1A blk 3.2 and TDP1 cell CPT inconclusive.
O=C(NCCN1C(=O)S/C(=C\c2ccc(OC(F)F)cc2)C1=O)c1cnccn1 was read as TDP1 inh 0.0%, DT40 TDP1 no CPT 2.06µM*, IL1B secr inh inconclusive, Six1-Eya2 blk 3.1, CtBP-E1A blk -16.4 and TDP1 cell CPT 1.84µM*.
CC(=O)Nc1cc(NC(C)=O)cc(C(=O)NCC2(N3CCOCC3)CCCCC2)c1 was read as TDP1 inh 22.4µM*, DT40 TDP1 no CPT 3.2%, IL1B secr inh 10.4, Six1-Eya2 blk -15.0, CtBP-E1A blk -1.4 and TDP1 cell CPT 1.0%.
`O=C(NCN1CCc2ccccc2C1)c1cnccn1` gave TDP1 inh 4.0%, DT40 TDP1 no CPT 23.1µM*, IL1B secr inh 11.3, Six1-Eya2 blk 2.7, CtBP-E1A blk -9.7 and TDP1 cell CPT inconclusive.
Screening COc1ccc(C2(c3ccc(O)cc3O)CC(c3ccccc3Cl)NC(=S)N2)cc1 (stereo unspecified) returned TDP1 inh 9.2%, DT40 TDP1 no CPT inconclusive, IL1B secr inh -90.4*, Six1-Eya2 blk -13.8, CtBP-E1A blk -13.4 and TDP1 cell CPT inconclusive.
`CSc1cc2c(s1)c1cnn(Cc3ccccc3F)c(=O)c1n2C` gave TDP1 inh 0.5%.
Screening O=C(O)c1ccccc1N(Cc1ccccc1)C(=O)COc1ccccc1 returned DT40 TDP1 no CPT -5.5%, IL1B secr inh 12.1, Six1-Eya2 blk 0.1 and TDP1 cell CPT 1.4%.
Screening CCOC(=O)c1c(NC(=O)CCS(=O)(=O)c2ccccc2)sc2c1CC(C)(C)NC2(C)C returned TDP1 inh 3.5%, DT40 TDP1 no CPT inconclusive, IL1B secr inh inactive, Six1-Eya2 blk 12.0, CtBP-E1A blk -3.4 and TDP1 cell CPT -97.6%.

Compound activity: PubChem BioAssay, National Center for Advancing Translational Sciences (NCATS)
